Measured values taken from PubChem BioAssay (NCATS).
Inconclusive results are not listed. The source made the active and inactive calls. Calls come from the whole dose curve; as a rule, active = well fitted curve in the direction sought with a large enough effect; inconclusive = small, poorly fitted or top-dose-only effect, or another doubt; inactive = no such curve, though single readings can be large; an effect the other way counts as inactive or inconclusive.

Assays:
[1] = test system: Zika virus NS2B-NS3 protease; test: Primary screen GU AMC qHTS for Zika virus inhibitors (AID 1347154);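 note: 0% = no-inhibitor control and -100% = no-enzyme control; nearly all actives have a fitted effect of over 70% in size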
Method in brief: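 Fluorogenic AMC-substrate cleavage by noncovalent NS2B-NS3 protease complex (25 nM, pH 8.0 Tris buffer with Tween 20) followed for 15 minutes at room temperature (~20% conversion). Percent inhibition from ex340/em450 signal change, fitted by 4-parameter Hill equation.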

[2] = biological target: Protein phosphatase 1D (Homo sapiens) (UniProt O15297); test: RapidFire Mass Spectrometry qHTS Assay for Modulators of WT P53-Induced Phosphatase 1 (WIP1) (AID 1347424);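 note: amount of dephosphorylated VEPPL-S-QETFS peptide product formed by WIP1; series mostly up to about 63 µM; plate controls were DMSO wells for no effect and GSK830371 inhibitor control at 10 µM for full effect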
Chain of Protein phosphatase 1D (Homo sapiens) (O15297 whole entry, looked up): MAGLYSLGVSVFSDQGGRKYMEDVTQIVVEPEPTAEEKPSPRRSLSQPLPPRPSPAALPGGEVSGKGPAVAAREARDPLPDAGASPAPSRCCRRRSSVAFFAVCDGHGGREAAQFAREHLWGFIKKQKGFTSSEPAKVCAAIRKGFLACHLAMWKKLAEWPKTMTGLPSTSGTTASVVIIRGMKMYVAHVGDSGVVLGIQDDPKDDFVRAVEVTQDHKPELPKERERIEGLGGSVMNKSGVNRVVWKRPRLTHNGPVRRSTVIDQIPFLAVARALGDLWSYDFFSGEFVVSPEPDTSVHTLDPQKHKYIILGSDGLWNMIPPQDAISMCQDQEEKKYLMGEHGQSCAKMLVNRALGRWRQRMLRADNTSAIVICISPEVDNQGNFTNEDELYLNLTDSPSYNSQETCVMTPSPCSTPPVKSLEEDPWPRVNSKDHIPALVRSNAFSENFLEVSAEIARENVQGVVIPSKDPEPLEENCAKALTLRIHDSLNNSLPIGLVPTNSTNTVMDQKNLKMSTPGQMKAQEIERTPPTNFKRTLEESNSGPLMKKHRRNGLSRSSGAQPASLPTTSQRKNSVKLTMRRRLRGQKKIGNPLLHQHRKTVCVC
Method in brief: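 10 nM WIP1 + cpd, 1 h RT; + 2 uM VEPPL-pS-QETFS, 5 min RT; stop 0.5% formic acid; labelled product standard 1 uM; RapidFire MS. Buffer 50 mM Tris pH 7.5, 30 mM MgCl2, 1 mM TCEP.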

[3] = biological target: Protein phosphatase 1D (Homo sapiens) (UniProt O15297); test: Rhodamine-PBP qHTS Assay for Modulators of WT P53-Induced Phosphatase 1 (WIP1) (AID 1347425); note: % of control where 0% means no effect
Method in brief: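 WIP1 (5 nM final) was preincubated with compound for 1 hour at room temperature. It then dephosphorylated 10 uM VEPPL-pS-QETFS peptide in Tris-HCl pH 7.5 with 30 mM MgCl2. Released Pi was detected by 10 uM Rh-PBP fluorescence (ex 525/em 598 nm) read at 1-min intervals for 11 min, as delta f1 - f0.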

[4] = Primary qHTS for inhibitors of La Crosse Virus (LACV) - induced cell death in SH-SY5Y cells (AID 1508616);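 note: top concentration of the series differs between compounds; 0% = infected DMSO wells and 100% = uninfected DMSO wells; higher means more rescue of cells from virus-induced death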
Method in brief: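 Protection against LACV-induced cell death is scored in SH-SY5Y cells exposed to compounds and virus (0.01 MOI) for 6 days. Data normalized to virus-infected DMSO wells and virus-free DMSO wells.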

[5] = qHTS to identify inhibitors of the type 1 interferon - major histocompatibility complex class I in skeletal muscle: primary screen against the NCATS Pharmaceutical Collection (AID 1347407);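 note: luminescence of HiBiT knocked into endogenous HLA-B as interferon-induced MHC class I level; % is set by controls: 0 for no effect and ±100 for the full control effect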
Method in brief: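 Immortalized human myoblasts (C25cl48) with HiBiT knocked into endogenous HLA-B*08:01 were stimulated with 4 ng/ml IFN-beta and treated with compounds (8-point, 1:5, top 46 uM final) for 24 h at 37 C; HiBiT lytic luminescence read.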

[6] = test system: Zika virus NS2B-NS3 protease (unlinked complex); test: Primary screen GU Rhodamine qHTS for Zika virus inhibitors: Unlinked NS2B-NS3 protease assay (AID 1347159); note: % is set by controls: 0 for no effect and ±100 for the full control effect; nearly all actives have a fitted effect of over 60% in size
Method in brief: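 Noncovalent NS2B hydrophilic domain/NS3 protease complex (25 nM final) in 10 mM Tris-HCl pH 8.0, 0.01% Tween 20, preincubated 15 min with compounds (up to 114 microM), then 1.5 microM Rhodamine110 substrate. Fluorescence change over 15 min fitted to 4-parameter Hill.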

[7] = test system: Zika virus NS2B-NS3 protease (linked construct); test: Primary screen NINDS Rhodamine qHTS for Zika virus inhibitors (AID 1347160); note: nearly all actives have a fitted effect of over 55% in size; for activity change, negative = inhibition: % is set by controls: 0 for no effect and ±100 for the full control effect
Method in brief: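 Purified NS2B-NS3 protease with the NS2B hydrophilic domain joined by a flexible linker (25 nM) in 10 mM Tris-HCl pH 8.0, 0.01% Tween 20, preincubated 15 min at RT with compound; Rhodamine110 peptide substrate 1.5 µM; fluorescence change over 15 min; 4-parameter Hill fit.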

[8] = Confirmatory screen GU Rhodamine qHTS for Zika virus inhibitors qHTS (AID 1347157); settings: purified enzyme assay, Rhodamine110 substrate fluorescence, 15 min; note: potency is the fitted concentration of half-maximal effect; nearly all actives have a fitted effect of over 70% in size
Method in brief: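 In dose–response format, inhibition of unlinked protease (25 nM) was measured with 1.5 microM bis-peptide Rhodamine110 substrate. Aprotinin served as the intraplate control.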

[9] = Confirmatory screen NINDS Rhodamine qHTS for Zika virus inhibitors (AID 1347161); settings: purified enzyme assay, Rhodamine110 substrate fluorescence, 15 min; note: potency is the fitted concentration of half-maximal effect; nearly all actives have a fitted effect of over 60% in size
Method in brief: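 Kinetic fluorescence (Ex 480 nm, Em 540 nm) over 15 min with 1.5 microM Rhodamine110 peptide and 25 nM linked protease.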

[10] = biological target: Lysine-specific demethylase 5B (Homo sapiens) (UniProt Q9UGL1); test: Optimization screen for KDM5B Histone Demethylases FDH coupled qHTS against the LOPAC library (AID 1347166); note: 0% is about no effect
Chain of Lysine-specific demethylase 5B (Homo sapiens) (Q9UGL1 whole entry, looked up): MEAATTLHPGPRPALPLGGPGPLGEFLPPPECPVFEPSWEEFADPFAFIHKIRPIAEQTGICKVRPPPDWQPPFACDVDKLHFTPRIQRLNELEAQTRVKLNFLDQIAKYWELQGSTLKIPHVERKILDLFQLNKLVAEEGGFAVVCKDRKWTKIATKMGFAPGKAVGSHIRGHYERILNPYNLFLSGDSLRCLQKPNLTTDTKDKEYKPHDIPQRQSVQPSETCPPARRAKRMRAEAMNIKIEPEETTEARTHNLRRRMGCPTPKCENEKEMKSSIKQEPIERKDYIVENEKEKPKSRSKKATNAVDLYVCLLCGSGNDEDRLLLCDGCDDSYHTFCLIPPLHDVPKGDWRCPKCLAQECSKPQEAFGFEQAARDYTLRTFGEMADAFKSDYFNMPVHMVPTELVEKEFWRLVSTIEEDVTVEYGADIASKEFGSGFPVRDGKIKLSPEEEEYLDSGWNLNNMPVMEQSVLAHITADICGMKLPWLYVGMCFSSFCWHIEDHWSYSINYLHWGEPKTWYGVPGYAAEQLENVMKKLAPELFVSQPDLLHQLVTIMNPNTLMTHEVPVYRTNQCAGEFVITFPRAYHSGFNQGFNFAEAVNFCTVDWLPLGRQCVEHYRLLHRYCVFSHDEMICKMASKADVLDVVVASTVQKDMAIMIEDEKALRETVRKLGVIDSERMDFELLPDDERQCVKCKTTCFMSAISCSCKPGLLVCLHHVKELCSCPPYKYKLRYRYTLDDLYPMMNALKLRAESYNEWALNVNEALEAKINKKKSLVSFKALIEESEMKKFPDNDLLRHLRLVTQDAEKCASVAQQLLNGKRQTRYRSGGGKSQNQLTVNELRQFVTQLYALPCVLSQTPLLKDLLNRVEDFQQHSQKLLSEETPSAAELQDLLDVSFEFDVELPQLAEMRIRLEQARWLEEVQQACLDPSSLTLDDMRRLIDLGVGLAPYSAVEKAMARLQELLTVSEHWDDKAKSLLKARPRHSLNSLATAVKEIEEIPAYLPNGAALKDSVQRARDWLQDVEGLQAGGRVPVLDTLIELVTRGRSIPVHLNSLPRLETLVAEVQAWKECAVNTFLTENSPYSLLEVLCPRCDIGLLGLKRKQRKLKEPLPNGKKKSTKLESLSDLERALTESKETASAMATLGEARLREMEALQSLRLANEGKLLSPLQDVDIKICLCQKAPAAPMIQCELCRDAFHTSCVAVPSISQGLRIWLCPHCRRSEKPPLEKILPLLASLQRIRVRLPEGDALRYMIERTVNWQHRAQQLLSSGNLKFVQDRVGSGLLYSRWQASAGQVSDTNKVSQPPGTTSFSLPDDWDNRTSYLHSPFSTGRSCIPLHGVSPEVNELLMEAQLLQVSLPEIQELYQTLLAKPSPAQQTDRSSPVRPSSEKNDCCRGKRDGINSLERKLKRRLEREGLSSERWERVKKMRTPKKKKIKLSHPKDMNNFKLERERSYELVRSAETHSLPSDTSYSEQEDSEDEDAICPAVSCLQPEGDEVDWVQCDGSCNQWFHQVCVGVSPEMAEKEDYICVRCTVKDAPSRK
Method in brief: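 KDM5BDeltaAP (200nM final) preincubated 10 min with compound, then 12.5uM H3K4Me3, 25uM a-ketoglutarate, ascorbate, Fe(II), NAD+ and FDH added; 50mM HEPES pH 7.5, 0.01% Tween-20. NADH fluorescence (340/450 nm) change over 30 min, room temperature.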

[11] = qHTS to identify inhibitors of the type 1 interferon - major histocompatibility complex class I in skeletal muscle: primary screen against the NCATS LOPAC collection (AID 1347405);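 note: lytic HiBiT luminescence reporting HLA-B protein level; % is set by controls: 0 for no effect and ±100 for the full control effect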
Method in brief: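 Luminescence from HiBiT fused to endogenous HLA-B in CRISPR-engineered human myoblasts served as the read-out. Cells received 4.0 ng/ml IFN-beta plus compound (seven concentrations, 1:4.3 steps, highest 46 uM final) for 24 hrs before lytic detection.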

[12] = qHTS for inhibitors of adenylyl cyclases using a fission yeast platform: a pilot screen against the NCATS LOPAC library (AID 1347410);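 note: plate controls were DMSO vehicle for no effect and DPI positive control for full effect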
Method in brief: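 S. pombe CHP2027 (AC9-GNAS-PDE4D2) carrying a PKA-repressed fbp1-GFP reporter was exposed to LOPAC compounds (final up to 57 µM) for 18 h at 30C in the dark, in EMM with histidine, lysine and uracil; GFP gain-of-signal read by laser scanning cytometry.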

[13] = Validation qHTS assay for inhibitors of Activation Induced Cytidine Deaminase (AID): UDG Counterscreen signal (AID 1347427); note: 0% is about no effect
Method in brief: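 Counterscreen read of UDG activity (2 U/mL, 4/3x) in the FRET deamination format with AID (1 uM, 4/3x), DJC20/DJC23 substrates (250 nM, 4x), 4 h at room temperature. NaOH stop, fluorescence at 560 ex/665 em.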

[14] = biological target: Single-stranded DNA cytosine deaminase (Homo sapiens) (UniProt Q9GZX7); test: Validation qHTS assay for inhibitors of Activation Induced Cytidine Deaminase (AID): AID signal (AID 1347429); note: % is set by controls: 0 for no effect and ±100 for the full control effect
Chain of Single-stranded DNA cytosine deaminase (Homo sapiens) (Q9GZX7 whole entry, looked up): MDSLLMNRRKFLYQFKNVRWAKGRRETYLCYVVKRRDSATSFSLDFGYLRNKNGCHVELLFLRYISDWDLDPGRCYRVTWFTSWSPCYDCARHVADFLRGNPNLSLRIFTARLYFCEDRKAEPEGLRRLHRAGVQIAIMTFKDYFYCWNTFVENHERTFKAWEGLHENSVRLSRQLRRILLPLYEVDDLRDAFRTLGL
Method in brief: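 Fluorescence at 540 nm excitation and 590 nm emission reports ssDNA cytosine deamination by AID, with UDG in the same well. Compound-treated reactions ran 4 hr at room temperature with DJC20/DJC23 substrate, followed by 30 min NaOH treatment.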

CN1[C@@H]2CC(OC(=O)[C@H](CO)c3ccccc3)C[C@H]1[C@@H]1O[C@@H]12 (some centres undefined)
inactive: Potency [1] | outcome [2] | outcome [3] | outcome [4]

O=c1cc[nH]c(=O)[nH]1
inactive: Potency [1] | Potency [5] | outcome [3] | outcome [4]

Cc1c(Cl)cccc1Nc1ccccc1C(=O)O
inactive: Potency [1] | Potency [5] | outcome [4]

CN(C)CCCO[C@@H]1[C@H]2OC(C)(C)O[C@H]2O[C@@H]1C(O)CO (some centres undefined)
inactive: Potency [1] | outcome [2] | outcome [3] | outcome [4]

N[C@@H](CSSC[C@H](N)C(=O)O)C(=O)O
inactive: activity change, negative = inhibition [1] 4.84% [at 0.59 µM] | activity change, negative = inhibition [5] 0.957% [at 0.727 µM] | activity change, negative = inhibition [3] 14.5% [at 0.575 µM]

CCCc1c(OCCCCc2nn[nH]n2)ccc(C(C)=O)c1O
inactive: Potency [1] | Potency [5] | outcome [3] | outcome [4]

CCCCCCCCCCCCCCCCCCOCC(O)CO (centres undefined)
inactive: Potency [1] | Potency [5] | outcome [3] | outcome [4]

[O-][n+]1cccc(CO)c1
inactive: Potency [1] | Potency [5] | outcome [2] | outcome [3] | outcome [4]

COC(=O)[C@H]1[C@H]2C[C@@H]3c4[nH]c5cc(OC)ccc5c4CCN3C[C@H]2C[C@@H](OC(=O)COc2ccc(OC)cc2)[C@@H]1OC
inactive: Potency [1] | Potency [5] | outcome [3]

CC(=O)Oc1c(C)c(C)c2c(c1C)CC[C@@](C)(CCC[C@H](C)CCC[C@H](C)CCCC(C)C)O2
inactive: Potency [1] | outcome [2] | outcome [3]

O=C(O)CC(O)C(=O)O (centres undefined)
inactive: Potency [1] | Potency [5] | outcome [3] | outcome [4]

CC1(C)OC(=O)NC1=O
inactive: Potency [1] | Potency [5] | outcome [3] | outcome [4]

COc1ccc2cc1Oc1cc3c(cc1OC)CC[N+](C)(C)[C@H]3Cc1ccc(cc1)Oc1c(OC)c(OC)cc3c1[C@@H](C2)[N+](C)(C)CC3
inactive: Potency [1] | outcome [2] | outcome [3] | outcome [4]

Cc1ncc(COP(=O)(O)O)c(C=O)c1O
inactive: Potency [1] | Potency [5] | outcome [4]

C[C@@H]1CN(c2c(F)c(F)c3c(=O)c(C(=O)O)cn(C4CC4)c3c2F)C[C@H](C)N1
inactive: activity change, negative = inhibition [6] -12.9% [at 19.1 µM] | outcome [7] inactive [at 10.7 µM] | outcome [2] | outcome [3] | outcome [4]

COc1ccc2c(c1)C(=O)N(CCc1ccc(S(=O)(=O)NC(=O)NC3CCCCC3)cc1)C(=O)C2(C)C
inactive: Potency [6] | outcome [4]
active: Potency [8] 27.8 µM | Potency [9] 31.2 µM

CCN(CC)C(=O)Nc1ccc(OCC(O)CNC(C)(C)C)c(C(C)=O)c1 (centres undefined)
inactive: Potency [6] | Potency [7] | Potency [5] | outcome [2] | outcome [3] | outcome [4]

O=c1[nH]c(=O)c2[nH]c(=O)[nH]c2[nH]1
inactive: activity change, negative = inhibition [1] -2.36% [at 6.83 µM] | activity change, negative = inhibition [3] 10.4% [at 11.5 µM]

CC(=O)Nc1ccc(/C=N/NC(N)=S)cc1
inactive: Potency [1] | outcome [2] | outcome [3] | outcome [4]

CC(C)(C)c1onc(OCP(=O)(O)O)c1CC(N)C(=O)O (centres undefined)
inactive: outcome [10] | Potency [11] | outcome [12] | Potency [13] | Potency [14] | outcome [4]

CC(C)(C)C(=O)C(Oc1ccc(Cl)cc1)n1ccnc1 (centres undefined)
inactive: Potency [6] | Potency [7] | outcome [2] | outcome [3] | outcome [4]

CNC(=O)Oc1ccc2c(c1)[C@]1(C)CCN(C)[C@@H]1N2C
inactive: Potency [6] | Potency [7] | outcome [10] | Potency [11] | Potency [5] | outcome [12] | outcome [2] | outcome [3] | Potency [13] | Potency [14]
